According to PubChem BioAssay (NCATS):
Results filed as inconclusive are left out. A call without a number means that no potency is given here. Active and inactive are the calls of the source. Calls follow the shape of the dose curve; as a rule, active = well fitted curve in the direction sought with a large enough effect; inconclusive = small, poorly fitted or top-dose-only effect, or another doubt; inactive = no such curve, though single readings can be large; an effect the other way counts as inactive or inconclusive.

Legend:
[1] = OV-KATE Cancer Cell Toxicity qHTS against the NCATS CANVASS Library (AID 1347345)
Method in brief: (§1)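 Per well, 1000 cells; exposure 72 h with compound at 11 final concentrations; readout CellTiter-Glo luminescence.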

[2] = SW1088 Cancer Cell Toxicity qHTS against the NCATS CANVASS Library (AID 1347350); also: nearly all actives have a fitted effect of over 75% in size
Method in brief: as §1

[3] = UWB1.289-WTBRCA1 Cancer Cell Toxicity qHTS against the NCATS CANVASS Library (AID 1347354)
Method in brief: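 1000 cells/well, 4 h pre-incubation 37 °C/5% CO2; 11-pnt titration; 72 h; CellTiter-Glo 15 min RT, luminescence.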

[4] = tested on: NAD(P)H diaphorase (Clostridium kluyveri); test: Diaphorse counterscreen qHTS: Assay Interference Panel against the NCATS CANVASS Library (AID 1347362)
Method in brief: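 Clostridium kluyveri diaphorase in PBS with 0.01% Tween-20 was preincubated 15 min at room temperature in the dark with compounds (11-point series). Resorufin fluorescence (ex 525/20, em 598/25) was read 5 min after adding resazurin/NADH.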

[5] = KB-3-1 Cancer Cell Toxicity qHTS against the NCATS CANVASS Library (AID 1347366); also: nearly all actives have a fitted effect of over 75% in size
Method in brief: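 Luminescence from CellTiter-Glo (10 min, room temperature) measured KB-3-1 viability after 72 hr compound exposure at 37C. Cells were seeded at 500/well and tested in an 11-point series.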

[6] = G06 Cancer Cell Toxicity qHTS against the NCATS CANVASS Library (AID 1347368); also: nearly all actives have a fitted effect of over 60% in size; also: potency is read from the fitted curve at half-maximal effect
Method in brief: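 ATP luminescence (CellTiterGlo) readout of cytotoxicity. Canine G06 glioma cells, 500/well, 72 hr incubation at 37C with compounds; bortezomib titration served as control.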

[7] = qHTS for ATAD5 Antagonist screened against the NCATS CANVASS Library (AID 1347370);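 also: HEK293T cells carrying an ATAD5 luciferase reporter co-treated with 10 µM 5-fluorouridine; series mostly up to about 46 µM; nearly all actives have a fitted effect of over 65% in size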
Method in brief: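 HEK293T-ATAD5 luc reporter, 2000 cells/well; 5hr attach; cpd + 10 uM 5-FUrd; 16hr 37C, 5% CO2. Readouts: CellTiter-Fluor fluorescence (1hr), then Amplite luciferase luminescence (30min RT).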

[8] = J3T Cancer Cell Toxicity qHTS against the NCATS CANVASS Library (AID 1347371);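 also: J3T is a canine glioma cancer cell line seeded at 500 cells per well; series mostly up to about 46 µM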
Method in brief: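 Dog glioma J3T, 500 cells/well; cpd 11-pt qHTS; 72 hr, 37C/5% CO2; CellTiterGlo ATP luminescence readout.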

[9] = qHTS for Hypoxia signaling pathway (HIF-1) antagonists against the NCATS CANVASS Library (AID 1347374);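 also: HRE-bla ME-180 cells stimulated with cobalt chloride to stabilize HIF-1alpha; series mostly up to about 38 µM; nearly all actives have a fitted effect of over 60% in size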
Method in brief: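 Beta-lactamase reporter under HRE control in ME-180 cells; CoCl2 stimulus (60 uM solution as added), compounds 11-pt qHTS, 17 h 37C. CCF4 dye 2 h RT, 460/530 nm emission. CellTiter-Glo viability in same wells.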

[10] = qHTS for Hypoxia signaling pathway (HIF-1) agonists against the NCATS CANVASS Library (AID 1347375)
Method in brief: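 Read-out: beta-lactamase FRET (CCF4-AM, ex 405, em 460 and 530 nm) after 2 h at room temperature. ME-180 cells stably carrying HRE-bla were treated 17 h at 37C with compounds in an 11-point concentration series.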

[11] = qHTS for Inflammasome Signaling Inhibitors: IL-1-beta AlphaLISA screen against the NCATS CANVASS Library (AID 1347379);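 also: human THP-1 cells primed with LPS then triggered with ATP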
Method in brief: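 THP-1, 1 hr compound pre-incubation, then LPS 250 ng/mL + ATP 1.25 mM (final); 16 hr total with compound; IL-1B AlphaLISA, ex 680/em 615 nm; 11-point qHTS, up to 57.5 uM final.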

[12] = qHTS assay for small molecule disruptors of mitochondrial membrane potential screened against the NCATS CANVASS Library (AID 1347389); also: nearly all actives have a fitted effect of over 60% in size; also: potency is read from the fitted curve at half-maximal effect
Method in brief: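 Red/green fluorescence ratio read-out: J-aggregates ex 540/em 590 nm, monomers ex 490/em 535 nm. HepG2, 1 hr compound treatment, then 30 min Mito-MPS dye at 37C. 11-pt qHTS concentration series.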

[13] = qHTS for activators of Nrf2/ARE signaling pathway screened against the NCATS CANVASS Library (AID 1347391); also: potency is read from the fitted curve at half-maximal effect; nearly all actives have a fitted effect of over 60% in size
Method in brief: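 HepG2 ARE-bla; cpd 11-pt qHTS, 16 h 37C/5% CO2; CCF4 substrate 2 h RT; read ex 405 / em 460 + 530 nm. Viability by CellTiter-Glo luminescence, 30 min RT.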

[14] = qHTS for inhibitors of Wild type Zika virus screened against the NCATS CANVASS Library (AID 1347396);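 also: ATP luminescence of surviving cells so rescue from viral cell killing; series mostly up to about 46 µM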
Method in brief: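 Using ATP-based luminescence (CellTiter Glo), this screen scores rescue of Vero 766 cells from wild-type Zika killing at 72 h post-infection. Compounds are tested in a concentration series.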

[15] = target: Nuclear receptor subfamily 1 group I member 3 (Homo sapiens) (UniProt Q14994); test: qHTS for Constitutive Androstane Receptor (CAR) Agonist screened against the NCATS CANVASS Library (AID 1347373);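 also: every well also contained 1.5 µM PK11195 alongside the test compound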
Sequence of Nuclear receptor subfamily 1 group I member 3 (Homo sapiens) (Q14994 whole entry, looked up): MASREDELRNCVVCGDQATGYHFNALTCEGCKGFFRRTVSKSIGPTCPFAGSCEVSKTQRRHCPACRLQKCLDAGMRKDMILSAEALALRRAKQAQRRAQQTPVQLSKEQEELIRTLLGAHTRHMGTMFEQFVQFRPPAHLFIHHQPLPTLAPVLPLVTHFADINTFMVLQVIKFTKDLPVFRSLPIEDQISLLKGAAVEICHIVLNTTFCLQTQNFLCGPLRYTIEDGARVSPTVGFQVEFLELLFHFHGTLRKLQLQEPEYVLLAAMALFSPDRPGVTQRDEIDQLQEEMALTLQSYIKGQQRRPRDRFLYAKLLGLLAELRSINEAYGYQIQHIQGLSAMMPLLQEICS
Method in brief: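 Luciferase read-out (ONE-Glo, 30 min RT) of CYP2B6-2.2kb promoter activity in double-stable HepG2-hCAR cells after 24hr compound exposure with 1.5uM PK11195 present; viability measured first by CellTiter-Fluor.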

[16] = DH5-alpha competent E. coli microbial cell viability qHTS against the NCATS CANVASS Library (AID 1347377); settings: outcome: dose series up to 46.1 µM unless noted
Method in brief: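 Luminescent ATP read-out (BacTiter-Glo, 20 min RT) after overnight 37C culture of DH5-alpha E. coli with compounds; daunomycin control at 0.2 nM–9.2 uM final.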

[17] = qHTS for inhibitors of ER calcium dysfunction: SERCaMP assay screened against the NCATS CANVASS Library (AID 1347393); also: potency is read from the fitted curve at half-maximal effect; nearly all actives have a fitted effect of over 40% in size
Method in brief: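 qHTS in SH-SY5Y reporter cells: 16 h compound pretreatment, 4 h thapsigargin, then secreted Gaussia luciferase measured by luminescence.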

[18] = Redox Reaction Profiling qHTS: Assay Interference Panel against the NCATS CANVASS Library (AID 1347401)
Method in brief: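 Quantitative HTS over an 11-point series was run in HEPES pH 7.3 with 50 mM NaCl, 200 uM DTT and 5 uM resazurin. Initial and 15-min resorufin fluorescence readings were taken.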

[19] = NCATS anti-infectives library activity on HEK293 viability as a counter-qHTS vs the C. elegans viability qHTS (AID 1745854); also: potency is read from the fitted curve at half-maximal effect
Method in brief: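 CellTiter-Glo luminescence, read on a CCD imager, scored viability of HEK293 cells after 24 hr compound exposure at 37C. Library tested in several concentrations, 1:5 steps, up to 41.7 uM; digitonin served as control.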

Structure (SMILES): CC1=C(C)C(=O)OC(C(C)C2(O)CCC3C4C5OC5C5(O)CC=CC(=O)C5(C)C4CCC32C)C1 (stereo not given)
- Potency [1]: inactive
- Potency [2]: inactive
- Potency [3]: inactive
- Potency [4]: inactive
- Potency [5]: inactive
- Potency [6]: 23.5 µM (active)
- Potency [7]: inactive
- Potency [8]: inactive
- Potency [9]: inactive
- outcome [10]: inactive
- Potency [11]: inactive
- Potency [12]: inactive
- Potency [13]: 18.6 µM (active)
- outcome [14]: inactive

Structure (SMILES): O=C1CC(c2ccc(O)cc2)Oc2cc(O)ccc21 (stereo not given)
- Potency [1]: inactive
- Potency [2]: inactive
- Potency [3]: inactive
- Potency [4]: inactive
- Potency [5]: inactive
- Potency [6]: inactive
- Potency [7]: inactive
- Potency [8]: inactive
- Potency [15]: inactive
- Potency [9]: inactive
- outcome [10]: inactive
- outcome [16]: inactive
- Potency [11]: inactive
- Potency [12]: 7.41 µM (active)
- Potency [17]: 30.5 µM (active)
- outcome [14]: inactive
- Potency [18]: inactive

Structure (SMILES): C=CC(=O)N1CC/C(=C\c2ccc(F)c([N+](=O)[O-])c2)C(=O)/C(=C/c2ccc(F)c([N+](=O)[O-])c2)C1
- Potency [19]: 1.78 µM (active)

Structure (SMILES): CC#Cc1cncc(-c2ccc3c(c2)[C@@]2(N=C(C)C(N)=N2)C2(CCC(OC)CC2)C3)c1 (stereo not given in full)
- Potency [19]: inactive

Structure (SMILES): CNC(=O)[C@@H](NC(=O)[C@H](CC(C)C)[C@H](O)C(=O)NO)C(C)(C)C
- Potency [19]: inactive

Structure (SMILES): O=c1[nH]nc2c3c(cccc13)NC(CN1Cc3ccccc3C1)=N2
- Potency [19]: inactive

Structure (SMILES): Cc1ccc(-c2ccc(C)cn2)nc1
- Potency [19]: inactive

Structure (SMILES): NC1=N[C@@]2(c3cc(NC(=O)c4ccc(F)cn4)ccc3F)COC[C@H]2CS1
- Potency [19]: inactive

Structure (SMILES): Cc1c(-c2cnccn2)ssc1=S
- Potency [19]: inactive

Structure (SMILES): c1ccc(CNCc2ccc(CN3CCCNCCNCCCNCC3)cc2)nc1
- Potency [19]: inactive

Structure (SMILES): COc1ccc(C(=O)N2CCN(c3ccc4c(c3)CCC(=O)N4)CC2)cc1OC
- Potency [19]: inactive

Structure (SMILES): CN1C(N)=N[C@](C)(c2cc(NC(=O)c3ccc(F)cn3)ccc2F)CS1(=O)=O
- Potency [19]: inactive

Structure (SMILES): CC(C)=CCC[C@](C)(O[C@@H]1O[C@H](CO[C@@H]2O[C@H](CO)[C@@H](O)[C@H](O)[C@H]2O)[C@@H](O)[C@H](O)[C@H]1O)[C@H]1CC[C@]2(C)[C@@H]1[C@H](O)C[C@@H]1[C@@]3(C)CC[C@H](O[C@@H]4O[C@H](CO)[C@@H](O)[C@H](O)[C@H]4O[C@@H]4O[C@H](CO)[C@@H](O)[C@H](O)[C@H]4O)C(C)(C)[C@@H]3CC[C@]12C
- Potency [19]: inactive

Structure (SMILES): Cc1cccc(/C=N/Nc2cc(N3CCOCC3)nc(OCCc3ccccn3)n2)c1
- Potency [19]: inactive

Structure (SMILES): CC(=O)N1c2ccc(-c3ccc(C(=O)O)cc3)cc2[C@H](Nc2ccc(Cl)cc2)C[C@@H]1C
- Potency [19]: inactive

Structure (SMILES): CC(=O)O/N=C1\C(=O)N(Cc2cc(Cl)ccc2Cl)c2ccc(Cl)cc21
- Potency [19]: inactive

Structure (SMILES): COc1ccnc2[nH]cc(C(=O)C(=O)N3CCN(C(=O)c4ccccc4)C[C@H]3C)c12
- Potency [19]: inactive

Structure (SMILES): C[C@]12CCC3[C@@H](CC[C@H]4NC(=O)C=C[C@]34C)[C@@H]1CC[C@@H]2C(=O)Nc1cc(C(F)(F)F)ccc1C(F)(F)F (stereo not given in full)
- Potency [19]: inactive

Structure (SMILES): Cn1cc(/C=C/C(=O)c2cccc(F)c2)cc1/C=C/C(=O)NO
- Potency [19]: inactive

Structure (SMILES): COC(=O)C1=C(C)NC(c2ncc(F)cc2F)=N[C@H]1c1ccc(F)cc1Cl
- Potency [19]: inactive

Structure (SMILES): COC[C@@H](c1ccc(C(F)(F)F)cc1)N1CCN(C2(C)CCN(C(=O)c3c(C)ncnc3C)CC2)C[C@@H]1C
- Potency [19]: inactive
